Results reported in PubChem BioAssay (EPA / NIEHS).
Calls of active or inactive are those of the source. How the source made its calls: active means hit-call score of the fitted dose curve at least 0.9, where 1 is the maximum; inactive means score below 0.9.

Each compound was assayed against Nuclear respiratory factor 1 (Homo sapiens) (UniProt Q16656) (assay: ATG_NRF1_CIS: Attagene CIS-FACTORIAL HepG2 Assay for human Nuclear Respiratory Factor 1 (NRF1) Orphan Gene (AID 2282987)). Details: HepG2 NRF1 cis-element reporter, Attagene multiplex; actives raise or lower the signal.
Chain of Nuclear respiratory factor 1 (Homo sapiens) (Q16656 whole entry, looked up): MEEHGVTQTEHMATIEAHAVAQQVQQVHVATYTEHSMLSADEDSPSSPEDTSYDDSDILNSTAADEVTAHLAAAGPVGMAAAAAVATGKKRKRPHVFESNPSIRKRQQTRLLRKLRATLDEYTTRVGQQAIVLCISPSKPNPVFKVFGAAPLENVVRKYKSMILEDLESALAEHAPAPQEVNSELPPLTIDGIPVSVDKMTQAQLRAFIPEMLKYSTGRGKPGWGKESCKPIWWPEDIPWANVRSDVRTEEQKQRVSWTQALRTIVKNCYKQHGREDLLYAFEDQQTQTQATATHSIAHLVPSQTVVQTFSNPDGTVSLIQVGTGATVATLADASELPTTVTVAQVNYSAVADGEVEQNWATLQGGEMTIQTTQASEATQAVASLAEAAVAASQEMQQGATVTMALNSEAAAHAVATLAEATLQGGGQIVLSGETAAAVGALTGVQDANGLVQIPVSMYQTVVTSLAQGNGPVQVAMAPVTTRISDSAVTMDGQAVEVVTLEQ
Outline: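 Endogenous factor activity was captured via cis-element-driven reporter transcripts in HepG2 cells. Following 24 h chemical treatment, transcripts were quantified by RT-PCR and capillary electrophoresis.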

| Structure (SMILES) | outcome | AC50 |
| --- | --- | --- |
| CCN(CC)c1ccccc1 | inactive | – |
| FC(F)(F)C(F)(C(F)(F)F)C(F)(F)C(F)(F)CC1CO1 (stereo not drawn) | inactive | – |
| CCOP(=S)(OCC)SCSc1ccc(Cl)cc1 | inactive | – |
| c1nc[nH]n1 | inactive | – |
| Clc1ccc(Oc2ccccc2)cc1 | inactive | – |
| c1cc2c3c(cccc3c1)CC2 | inactive | – |
| CCN(CC)C1CCCCC1 | inactive | – |
| Cc1cc(C)c(C(=O)P(=O)(c2ccccc2)c2ccccc2)c(C)c1 | inactive | – |
| CCCCC(CC)COP(=O)(Oc1ccccc1)Oc1ccccc1 (stereo not drawn) | – | 173 µM (active) |
| CCOc1ccc(C(C)(C)COCc2cccc(Oc3ccccc3)c2)cc1 | inactive | – |
| CCCCN(CC)C(=O)SCCC | inactive | – |
| COP(=O)(O)OC | inactive | – |
| Cc1cccc(N)c1 | inactive | – |
| Nc1ccc(Sc2ccc(N)cc2)cc1 | inactive | – |
| O=C(O)C1C(C(=O)O)C2(Cl)C(Cl)=C(Cl)C1(Cl)C2(Cl)Cl (stereo not drawn) | inactive | – |
| Nc1cc2c3c(c1)C(c1ccccc1)=N[C@@H](NC(=O)c1cccnc1)C(=O)N3CC2 | inactive | – |
| CCOP(=S)(OCC)SCSCC | inactive | – |
| OCC1CO1 (stereo not drawn) | inactive | – |
| O=P(OCC(Br)CBr)(OCC(Br)CBr)OCC(Br)CBr (stereo not drawn) | – | 18.6 µM (active) |

| Structure (SMILES) | outcome | AC50 |
| --- | --- | --- |
| c1ccc(OP(Oc2ccccc2)Oc2ccccc2)cc1 | inactive | – |
| CCOS(=O)(=O)OCC | inactive | – |
| ClC1=C(Cl)C2(Cl)C3C(Cl)C(Cl)CC3C1(Cl)C2(Cl)Cl (stereo not drawn) | inactive | – |
| CC(Cl)(Cl)C(=O)O | inactive | – |
| OCC(F)(F)OC(F)(F)C(F)(F)OC(F)(F)CO | inactive | – |
| CCCN(CCC)c1c([N+](=O)[O-])cc(C(C)C)cc1[N+](=O)[O-] | inactive | – |
| C=CC(=O)OCC(CC)(COC(=O)C=C)COC(=O)C=C | inactive | – |
| CC(Cl)CN(C)C (stereo not drawn) | inactive | – |
| Oc1ccc(I)cc1 | inactive | – |
| N#C/C=C/c1ccccc1 | inactive | – |
| CO/N=C(/C(=O)OC)c1ccccc1COc1ccccc1C | inactive | – |
| CC1(C)CN=C(NN=C(/C=C/c2ccc(C(F)(F)F)cc2)/C=C/c2ccc(C(F)(F)F)cc2)NC1 | – | 18 µM (active) |
| O=C(O)C(F)(F)OC(F)(F)C(F)(F)OC(F)(F)C(=O)O | inactive | – |
| [N-]=[N+]=[N-] | inactive | – |
| O=C(O)C=CC(F)(C(F)(F)F)C(F)(F)F | inactive | – |
| CCCCc1ccccc1 | inactive | – |
| ClC(Cl)(Cl)c1ccccc1 | inactive | – |
| O=[N+]([O-])c1ccccc1 | inactive | – |
| CSC(C)(C)C=NO | inactive | – |
